Experimental data as given in PubChem BioAssay.

Target: Follistatin-related protein 3 (Homo sapiens) (UniProt O95633)
Assay: compounds binding follistatin-related protein 3 – biochemical, small-molecule microarray, 635 nm fluorescence, primary screen (AID 1105);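 also: score merges emission near 667 nm and signal to noise per printed spot across three slides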
Conditions: FSTL3 binding, higher = more signal

Chain of Follistatin-related protein 3 (Homo sapiens) (O95633 whole entry, looked up): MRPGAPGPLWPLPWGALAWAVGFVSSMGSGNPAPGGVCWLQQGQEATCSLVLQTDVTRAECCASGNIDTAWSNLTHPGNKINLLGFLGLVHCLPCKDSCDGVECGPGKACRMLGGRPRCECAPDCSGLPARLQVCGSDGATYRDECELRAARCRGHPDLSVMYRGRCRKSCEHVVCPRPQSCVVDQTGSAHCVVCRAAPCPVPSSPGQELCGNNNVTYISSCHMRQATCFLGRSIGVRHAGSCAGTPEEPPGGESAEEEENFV

SMILES	composite z-score
C=CCN1C(=O)[C@@]2(Cc3ccccc3)N=C(c3ccc(OCCCO)cc3)O[C@H]2c2ccccc21	0.956
CC(=O)Nc1ccc([C@H]2[C@H](C)CC[C@H]3C(=O)N4[C@@H](CC[C@@H](C)[C@@H]4c4ccc(NC(C)=O)cc4)C(=O)N32)cc1	0.845
COc1cc2c(cc1OC)CN(C(=O)[C@@H]1[C@H]3C(=O)O[C@H](c4ccccc4)[C@H](c4ccccc4)N3[C@H](c3ccccc3OCCO)[C@@]13C(=O)Nc1ccccc13)CC2	0.317
CCOC(=O)C[C@H]1[C@H](OC(=O)Cc2ccc3c(c2)OCO3)[C@@H](NC(=O)c2ccc3ccccc3c2)c2cc(OCCCO)ccc2N1C(=O)Cc1ccc(OC)cc1	0.439
CO[C@@H]1COC(=O)[C@H](C)NC(=O)CC=C[C@@H](C)[C@H](OC)COC(=O)[C@H](C)NC(=O)CC=C[C@H]1C	0.66
CO[C@H]1COC(=O)CC=C[C@H](C)COC(=O)[C@@H](OCc2ccccc2)C=C[C@@H]1C	1.2
CCCC[C@@H]1C[C@H]1[C@@H](NC(=O)c1ccccc1)c1ccccc1C(F)(F)F	-0.0027
CO[C@@H]1COC(=O)[C@H](C)NC(=O)CC=C[C@@H](C)[C@H](NS(=O)(=O)c2ccc(C)cc2)COC(=O)CC=C[C@@H]1C	-0.0201
CC(=O)NCCCC[C@@H]1NC(=O)[C@H]2C[C@@H](C(=O)NCCCCCCN(C)C)[C@@H](c3cccc(OCCO)c3)N2C1=O	1.1
NC(=O)NCC#Cc1ccc2c(c1)[C@]1(C(=O)N2)[C@H](c2ccccc2OCCO)N2[C@H](c3ccccc3)[C@H](c3ccccc3)OC(=O)[C@H]2[C@@H]1C(=O)N1CCN(c2ncccn2)CC1	0.844
C[C@]1(C(=O)NCc2ccccc2)c2ccccc2C(=O)N(Cc2cc(C(F)(F)F)cc(C(F)(F)F)c2)[C@H]1c1ccc(CO)cc1	0.439
C=C(COC)/C(=C/C[C@@H](OC(C)=O)c1cccc(OCCO)c1)c1cc(C(=O)OC)ccc1OC	0.121
COC(=O)[C@H]1[C@@H]2COc3ccccc3[C@H]2N[C@H]1C(=O)OC	0.327
CCc1cccc(NC(=O)O[C@H]2[C@H](OC(=O)Nc3ccccc3)[C@@H](OC(=O)Nc3ccccc3)[C@@H](OC)O[C@@H]2CO)c1	1.41
C=CCN1C(=O)[C@]2(O[C@H](CCn3cc(CCO)nn3)[C@@H]([Si](C)(C)c3ccc(OC)cc3)[C@@H]2C)c2cc(NC(=O)c3ccc(OC)cc3)ccc21	0.876
C=C(COC)/C(=C/C[C@H](OC(C)=O)c1ccc(OCCO)cc1)c1cnc2ccccc2c1	1.46
[N-]=[N+]=NCc1ccccc1C[C@]1(C(=O)N2CCCCC2)N=C(c2ccc(OCCCO)cc2)O[C@H]1c1ccccc1CN=[N+]=[N-]	0.556
CO[C@H]1O[C@H](CO)[C@@H](OC(=O)Nc2ccccc2)[C@H](OC(=O)Nc2ccc3c(c2)OCO3)[C@@H]1OC(=O)Nc1ccc2c(c1)OCO2	0.558
CCOC(=O)C1=C[C@@H](c2ccccc2)N(S(=O)(=O)c2ccc(C)cc2)[C@H]1c1ccc(F)cc1	1.04
CCCC=C(CCC)[C@@H](NC(=O)c1ccc(C(F)(F)F)cc1)c1ccccc1	0.0071
COC(=O)C[C@H]1O[C@]2(C(=O)N(Cc3ccccc3)c3ccc(I)cc32)[C@@H](C)[C@@H]1[Si](C)(C)c1ccc(OC)cc1	-0.192
CCC(=O)[C@]12O[C@@]3([C@@H]4C(=O)OCC[C@@H]41)N(CC)C(C)=C(C(=O)OC)[C@@H](c1ccccc1)N3C2=O	0.599
COCCOC(=O)N1C(=O)[C@@]2(c3cc(C#CC4=CCCCC4)ccc31)[C@H](c1ccc(O)cc1)N1[C@H](c3ccccc3)[C@H](c3ccccc3)OC(=O)[C@H]1[C@@H]2C(=O)N1CCCCCCC1	1.24
O=C(CS)NCCCCCNC(=O)[C@H]1C[C@H]2C(=O)N3CCC[C@H]3C(=O)N2[C@H]1c1ccc(O)cc1	-0.47
CSCC[C@@H]1NC(=O)CC=C[C@@H](C)COC(=O)[C@H](CCSC)NC(=O)CC=C[C@@H](C)COC1=O	0.678
COCCOC(=O)N1C(=O)[C@@]2(c3cc(C#CCNC(N)=O)ccc31)[C@H](C(=O)N1CCCCCCC1)[C@H]1C(=O)O[C@H](c3ccccc3)[C@H](c3ccccc3)N1[C@@H]2c1ccccc1OCCO	1.22
O=C1O[C@H](c2ccccc2)[C@H](c2ccccc2)N2[C@H]1[C@@H](C(=O)Nc1nc3ccccc3s1)[C@]1(C(=O)Nc3ccc(C#CC4(O)CCCCCC4)cc31)[C@H]2c1ccc(O)cc1	0.976
